The text below walks through data of PubChem BioAssay (NCI).

The panel holds about 83,000 compounds, 20% with a hit somewhere; the sample as a whole holds those more often.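 Percent growth is the endpoint: 0 to 100 indicates growth inhibition (40 means 60% inhibition), 0 means no net growth, and negative values indicate cell death.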 Unmarked numbers belong to inactive results. The source made the active and inactive calls. Rule for the calls: active = growth percent below 10; inactive = the rest.

Among the test systems are NCI-H23 lung; NCI-H226 lung; NCI-H322M lung; HOP-62 NSCLC; NCI-H460 lung; HOP-92 NSCLC; NCI-H522 lung; A549/ATCC NSCLC; 786-0 renal; COLO 205 colon; DU-145 prostate; K-562 leukemia; MALME-3M melanoma; MDA-MB-231 breast; RXF 393 renal; SF-268 CNS; SF-295 CNS; SF-539 CNS; UACC-257 melanoma; M14 melanoma.
Common to all, as to experiment: NCI-60 one-dose screen, 48 h (100 = growth as untreated, 0 = no growth, -100 = all killed)
Holding throughout (conditions): 10 µM unless noted

On to `O=S(=O)(NCCNc1nccc(-c2c(-c3cccc(O)c3)nc3occn23)n1)c1ccccc1`, for which the growth in the assay with NCI-H23 lung was 93.5%; in the assay with NCI-H226 lung, 104%; with NCI-H322M lung, 93.7%; with HOP-62 NSCLC it was 119%; with NCI-H460 lung, 80.6%; with HOP-92 NSCLC, 80.9%. In addition, the growth with NCI-H522 lung was 77.5%; with A549/ATCC NSCLC it was 78.9%; in the assay on 786-0 renal, 93.3%; in the assay with COLO 205 colon, 34.6%; in the assay with DU-145 prostate, 97.7%; with K-562 leukemia, 68.4%. Besides, the growth with MALME-3M melanoma is 2.3% (active); in the assay with MDA-MB-231 breast it was 66.5%; in the assay with RXF 393 renal, 90.3%; with SF-268 CNS, 85.3%; in the assay on SF-295 CNS it was 96.6%; with SF-539 CNS, 105%. For the same compound, the growth in the assay with UACC-257 melanoma is 17.7%; in the assay with M14 melanoma, 29.4%.

`Cc1ccc(/C=N/NC(=O)CSc2nc3ccccc3c(=O)n2Cc2ccc(S(N)(=O)=O)cc2)cc1`: the growth with NCI-H23 lung is 91.5%; with NCI-H226 lung, 84.6%; with NCI-H322M lung, 102%; in the assay with HOP-62 NSCLC, 85.7%; in the assay on NCI-H460 lung, 98.5%; in the assay with HOP-92 NSCLC it was 109%. For the same compound, the growth in the assay with NCI-H522 lung was 42.5%; in the assay on A549/ATCC NSCLC, 85.9%; in the assay with 786-0 renal, 99.3%; in the assay with COLO 205 colon it was 105%; in the assay on DU-145 prostate, 105%; in the assay with K-562 leukemia, 63.3%. The growth was 97% with MALME-3M melanoma; 89.7% with MDA-MB-231 breast; 86.8% with RXF 393 renal; 78.2% with SF-268 CNS; 95% in the assay on SF-295 CNS; 102% with SF-539 CNS. Moreover, the growth is 96.4% in the assay on UACC-257 melanoma and 98.1% with M14 melanoma.

As to `CCNC(=O)Oc1ccc(/C(=C(\C)c2ccccc2)c2ccc(OCCCN(C)C)cc2)cc1`, the growth was 75.8% with NCI-H23 lung; 99.2% in the assay on NCI-H226 lung; 80.7% with NCI-H322M lung; 87.4% with HOP-62 NSCLC; 87.1% in the assay on NCI-H460 lung; 69.4% in the assay on HOP-92 NSCLC. Further, the growth in the assay with NCI-H522 lung is 86.4%; in the assay with A549/ATCC NSCLC it was 78.9%; with 786-0 renal, 64.2%; with COLO 205 colon, 54.5%; in the assay with DU-145 prostate, 92.5%; in the assay with K-562 leukemia, 14.4%. The growth in the assay on MALME-3M melanoma is 40.9%; with MDA-MB-231 breast it was 76.6%; in the assay with RXF 393 renal, 76.1%; with SF-268 CNS, 72.1%; in the assay with SF-295 CNS, 52.4%; in the assay with SF-539 CNS, 65.8%. The growth with UACC-257 melanoma is 3.23% (active); in the assay on M14 melanoma, 19.7%.

Turning to `CCCCCCOc1ccc(/C=N/Nc2cc(C)nc3ccc(Cl)cc23)cc1`, the growth was 68.3% in the assay with NCI-H23 lung; 87.8% with NCI-H226 lung; 14.6% in the assay with NCI-H322M lung; -51.6% (active) with HOP-62 NSCLC; -80% (active) in the assay with NCI-H460 lung; 69.5% in the assay with HOP-92 NSCLC. Further, the growth with NCI-H522 lung is -42.9% (active); in the assay with A549/ATCC NSCLC, -43.1% (active); in the assay with 786-0 renal, -82.2% (active); in the assay on COLO 205 colon it was -48.4% (active); in the assay on DU-145 prostate, -49% (active); with K-562 leukemia it was -20.4% (active). Also, the growth was -48.7% (active) in the assay with MALME-3M melanoma; -79.9% (active) in the assay on MDA-MB-231 breast; -94.3% (active) in the assay with RXF 393 renal; 69.9% in the assay on SF-268 CNS; -84.3% (active) in the assay on SF-295 CNS; -86.5% (active) with SF-539 CNS. Further, the results for the growth in the assay with UACC-257 melanoma and in the assay with M14 melanoma were 116% and 2.01% (active), respectively.

For the compound `O=c1[nH]nc(-c2ccccc2)c2sc3ncc(-c4ccc(Br)cc4)n3c12`, the growth is 61.6% with NCI-H23 lung; 43.8% in the assay with NCI-H226 lung; 72.3% with NCI-H322M lung; 48.8% in the assay on HOP-62 NSCLC; 33.8% in the assay on NCI-H460 lung; 65.3% with HOP-92 NSCLC. The growth in the assay on NCI-H522 lung is -1.56% (active); in the assay with A549/ATCC NSCLC, 82.9%; with 786-0 renal, 53%; in the assay with COLO 205 colon, 37.2%; in the assay with DU-145 prostate it was 28.6%; with K-562 leukemia, 16.1%. Also, the growth in the assay with MALME-3M melanoma is 52.4%; with MDA-MB-231 breast, 69.1%; in the assay on RXF 393 renal, 57.9%; in the assay on SF-268 CNS, 51%; in the assay with SF-295 CNS it was 48.9%; with SF-539 CNS it was 41.3%. Moreover, the growth with UACC-257 melanoma is 66%; with M14 melanoma, 42.3%.

In the case of `ClC1=C(Br)C(Br)(Br)C(=C(Br)Br)C1(Br)Br`, the growth in the assay on NCI-H23 lung was 104%; in the assay with NCI-H226 lung, 93.6%; in the assay with NCI-H322M lung, 99%; in the assay on HOP-62 NSCLC, 121%; in the assay with NCI-H460 lung, 94.7%; in the assay with HOP-92 NSCLC, 94%. Also, the growth with NCI-H522 lung was -25% (active); in the assay with A549/ATCC NSCLC, 94.6%; in the assay with 786-0 renal, 109%; with COLO 205 colon, 57.3%; with DU-145 prostate it was 104%; in the assay with K-562 leukemia, 70.1%. Also, the growth with MALME-3M melanoma is 94.1%; in the assay on MDA-MB-231 breast, 79.2%; in the assay on RXF 393 renal, 94.3%; with SF-268 CNS, 108%; with SF-295 CNS it was 115%; in the assay with SF-539 CNS, 100%. Besides, the growth was 87.6% in the assay with UACC-257 melanoma and 81.6% with M14 melanoma.

As for `NC(=NCc1ccccc1)C(N=Nc1ccccc1)C(=O)NCc1ccccc1` (stereo not given), the growth is 65.3% with NCI-H23 lung; 109% in the assay on NCI-H226 lung; 101% in the assay on NCI-H322M lung; 92.2% in the assay with HOP-62 NSCLC; 50.1% in the assay with NCI-H460 lung; 99% in the assay on HOP-92 NSCLC. The growth in the assay with NCI-H522 lung is 63.4%; with A549/ATCC NSCLC, 1.29% (active); with 786-0 renal it was 92.4%; with COLO 205 colon it was 79.5%; in the assay on DU-145 prostate, 94.4%; in the assay on K-562 leukemia it was 25.2%. For the same compound, the growth with MALME-3M melanoma is 133%; in the assay with MDA-MB-231 breast, 68.3%; with RXF 393 renal, 72.6%; in the assay on SF-268 CNS, 53.5%; in the assay with SF-295 CNS, 53.9%; with SF-539 CNS, 50.3%. The results for the growth with UACC-257 melanoma and with M14 melanoma were 95.4% and 82.9%, respectively.

Consider `COc1ccc(CC(C)=C(c2ccc(OCCN3CCCCCC3)cc2)c2ccc(OCCN3CCCCCC3)cc2)cc1`, for which the growth was -87.9% (active) with NCI-H23 lung; -74.4% (active) in the assay with NCI-H226 lung; -99.3% (active) in the assay with NCI-H322M lung; -77.4% (active) in the assay with HOP-62 NSCLC; -95% (active) with NCI-H460 lung; -73.7% (active) in the assay with HOP-92 NSCLC. Besides, the growth in the assay with NCI-H522 lung is -82.4% (active); in the assay with A549/ATCC NSCLC it was -86% (active); in the assay with 786-0 renal, -72.1% (active); in the assay on COLO 205 colon, -67.5% (active); in the assay with DU-145 prostate, -96.2% (active); with K-562 leukemia, -55.4% (active). For the same compound, the growth was -91.9% (active) in the assay on MALME-3M melanoma; -98.2% (active) in the assay on MDA-MB-231 breast; -82.1% (active) with RXF 393 renal; -81.2% (active) in the assay on SF-268 CNS; -93.3% (active) in the assay with SF-295 CNS; -95.8% (active) in the assay on SF-539 CNS. The growth is -76.3% (active) in the assay on UACC-257 melanoma and -67.3% (active) in the assay with M14 melanoma.
